From PubChem BioAssay
HePTP inhibitor: inhibitors of human HePTP phosphatase; actives 0.64% (n = 110,000); inhibition, % at 20 µM; recombinant HePTP phosphatase activity, OD absorbance; P35236; in the data active = inhibition above about 50%;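 also: plate controls were vehicle for no effect and reference inhibitor for full effect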
PLAP act: activators of human placental alkaline phosphatase | P05187 | purified PLAP enzyme, luminescent substrate read-out; active compounds read high | activation fold at 20 µM | actives 1.2% (n = 96,000) | AID 696; in the data active = activation fold above about 2
hDAT+cocaine: modulates human dopamine transporter uptake under cocaine; Q01959; LLC-PK1 hDAT cells, [14C]-dopamine uptake with cocaine IC80; actives deviate in either direction; B-score at 10 µM; actives 1.3% (n = 110,000); AID 449768;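 active = Z score or B-score, a plate-position-corrected score, falls beyond the plate's 99.7% confidence bounds, in either direction; inactive = both scores lie inside the 99.7% bounds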;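 also: scored against the spread of the other compound wells on the same plate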
TNAP act DEA: activators of human TNAP at intermediate phosphate acceptor | 64,000 tested, under 10 active | activation factor at 20 µM | P05186 | purified TNAP, CDP-star luminescence, 100 mM DEA, 30 min; active compounds read high; scale: 0 levamisole-inhibited, 1 vehicle-only enzyme;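 active = activation factor of at least 2 at 20 µM, relative to controls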
Target sequence (P05186 whole entry, looked up): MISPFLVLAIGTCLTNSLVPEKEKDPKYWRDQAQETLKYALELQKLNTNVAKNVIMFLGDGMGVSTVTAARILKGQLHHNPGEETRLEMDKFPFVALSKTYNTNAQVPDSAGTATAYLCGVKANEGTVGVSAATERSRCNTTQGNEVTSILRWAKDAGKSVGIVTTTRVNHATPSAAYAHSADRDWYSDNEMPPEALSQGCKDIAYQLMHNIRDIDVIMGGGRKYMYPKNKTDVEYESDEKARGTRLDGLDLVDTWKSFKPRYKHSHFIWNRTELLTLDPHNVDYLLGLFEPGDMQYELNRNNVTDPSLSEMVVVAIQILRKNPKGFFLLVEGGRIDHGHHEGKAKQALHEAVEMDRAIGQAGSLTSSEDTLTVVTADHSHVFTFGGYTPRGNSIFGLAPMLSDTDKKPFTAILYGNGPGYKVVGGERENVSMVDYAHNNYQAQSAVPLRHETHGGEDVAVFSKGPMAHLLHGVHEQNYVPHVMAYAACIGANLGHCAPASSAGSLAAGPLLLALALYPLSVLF
Calb biofilm kill: kills Candida albicans biofilms. actives 0.14% (n = 85,000). AID 834. C. albicans biofilm + clotrimazole, Alamar Blue. inhibition, % at 6 µM;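 active = inhibition above 20%; inactive = inhibition below 20%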;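 also: preformed 24 hr biofilms exposed to compound for 48 hr; 0% = biofilm without compound and 100% = blank killed by clotrimazole plus chlorhexidine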
D1 allo mod: allosteric modulators of human D1 dopamine receptor | P21728 | HEK293 D1, CRE-luciferase, dopamine EC30 potentiation; actives deviate in either direction | B-score at 10 µM | actives 5.9% (n = 58,000) | AID 641;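 active = luminescence count or its row- and column-corrected plate score outside the 99.7% band of the plate's sample wells, on either side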
D1 PAM confirm: confirmation of human D1 dopamine receptor allosteric modulators; shares compounds with D1 allo mod; HEK293 D1 CRE-luciferase, dopamine EC30 potentiation; active compounds read high; luminescence at 10 µM; actives 88% (n = 2,200);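 active = luminescence in either of two replicates above the same-plate mean plus 3 SD of the low-dose dopamine control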
D1 ag no DA: D1 (human) signaling in absence of dopamine; AID 646; shares compounds with D1 allo mod; actives 0.8% (n = 1,900); HEK293 D1 CRE-luciferase, luminescence, no dopamine; active compounds read high; luminescence at 10 µM; in the data active = luminescence above about 3900
Isoprot counter: counter-screen for D1 modulators: isoproterenol response in HEK293 cells; shares compounds with D1 allo mod; luminescence at 10 µM; AID 647; HEK293 D1 CRE-luciferase, isoproterenol EC30 counter-screen; active compounds read high; actives 63% (n = 2,200);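 active = luminescence in either replicate above plate mean of wells with a partly effective reference agonist dose plus 3 SD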;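 also: isoproterenol raises cAMP through native beta-adrenoceptor Gs so signal bypasses D1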
The depositor's hits bear a star; . = no result given. This is one part of a sample in which hits are shown more often than they occur.

SMILES	HePTP inhibitor	PLAP act	hDAT+cocaine	TNAP act DEA	Calb biofilm kill	D1 allo mod	D1 PAM confirm	D1 ag no DA	Isoprot counter
N#CCSc1nc2cc(C(=O)N3CCC(C(N)=O)CC3)ccc2c2nc3ccccc3n12	7	1.9	0.29	0.9	2	10*	12528*	1880	10076*
O=C(Nc1cc([N+](=O)[O-])ccc1Cl)c1cc(-c2cccs2)nc2ccccc12	-2	.	.	.	.	.	.	.	.
C=CCN1C=CC(=C/C=C(/C#N)C(=O)OCC)C=C1	.	.	-2.6*	.	4	.	.	.	.
O=[N+]([O-])c1ccc(-c2nnc(-c3ccc(Br)o3)o2)cc1	-6	.	.	.	.	.	.	.	.
O=C(c1ccccc1)N1CCCC(c2nc3c(nnn3Cc3ccccc3)c(=O)[nH]2)C1 (stereo not drawn)	-7	1.3	2.2	0.9	8	0.74	.	.	.
COC(=O)c1ccc(OCCn2cnc3ccccc3c2=O)cc1	8	1	-0.28	0.9	9	5.2*	9464*	2040	3192
NC(=O)c1cnn2c(C(F)(F)F)cc(-c3ccccc3)nc12	-1	0.8	-0.76	0.9	-6	7.9*	17628*	1408	4488*
CCOC(=O)C(CC)Sc1nc2c(c(=O)[nH]c(=O)n2C)n1C/C=C(/C)Cl (stereo not drawn)	7	1.3	0.55	0.9	7	8.6*	16300*	1792	4280*
N#CC(=C1CCCC1)c1nc(-c2ccccc2)cs1	.	1.1	0.042	.	7	.	.	.	.
CCOC(=O)c1sc(NC(=O)/C=C/c2ccc(F)cc2)c(C(=O)OCC)c1C	8	.	.	.	.	.	.	.	.
COc1ccc(/C=N/n2c(N)nc3ccccc32)cc1OC	-7	1.5	0.089	1	-3	9.5*	21348*	1544	4316*
C=CCn1c(O)c(C2=c3ccccc3=NC2=O)s/c1=N\S(=O)(=O)c1ccc([N+](=O)[O-])cc1	5	.	.	.	.	.	.	.	.
CCOc1ccc(/C=C2\SC(=S)N(CCC(=O)N3CCOCC3)C2=O)cc1	-8	.	.	.	.	.	.	.	.
CCn1c(=O)c2c(n3cnnc13)-c1ccccc1CC21CCCCC1	3	0.9	-0.0052	0.9	9	26*	16572*	1652	4360*
COc1ccc(CN2C(=O)c3cccnc3C2Nc2ccc(OC)c(Cl)c2)cc1 (stereo not drawn)	1	1.1	2.2	0.9	-2	7.6*	13912*	.	3308*
CCCCN(c1ccccc1)c1ncnc2nc[nH]c12	-8	1.9	0.68	1.2	10	12*	11140*	1680	3376*
CCOC(=O)c1ccc(NCCC(=O)c2cccs2)cc1	8	.	.	.	.	.	.	.	.
N#Cc1cc2c(nc1SCC(=O)Nc1sc3c(c1C#N)CCC3)CCCCC2	8	1	-1.5	0.9	8	6*	10448*	1704	3236*
COc1ccc(Br)cc1C1CC(=O)Nc2c1ccc1ccccc21 (stereo not drawn)	-13	.	.	.	.	.	.	.	.
COC(=O)c1ccc(OCC(O)CN2C(=O)NC(C)(C)C2=O)cc1 (stereo not drawn)	-11	1.1	0.2	1	6	5.8*	6500*	.	2252
COc1ccc(CCNC(=O)C2CCN(Cc3nc(-c4ccccc4F)oc3C)CC2)cc1OC	8	1.7	1.9	0.9	0	-0.26	.	.	.
CC(=O)c1ccc(N2C(=O)c3ccc(Oc4ccc5c(c4)C(=O)N(c4ccc(C(C)=O)cc4)C5=O)cc3C2=O)cc1	6	.	.	.	.	.	.	.	.
Cc1ccnc(SCCn2c(N3CC(C)CC(C)C3)nc3c2c(=O)n(C)c(=O)n3C)n1 (stereo not drawn)	2	1.5	-0.48	1	5	3*	5916*	1664	2888*
CC1CCc2c(sc3ncnc(N4CCOCC4)c23)C1 (stereo not drawn)	2	1.1	0.43	1	10	17*	13928*	1504	6256*
CN(C)c1ccc(/C(=N\O)c2ccccc2)cc1	1	0.8	0.73	0.8	5	3.6*	16920*	2132	3688*
SMILES	HePTP inhibitor	PLAP act	hDAT+cocaine	TNAP act DEA	Calb biofilm kill	D1 allo mod	D1 PAM confirm	D1 ag no DA	Isoprot counter
C=CCc1c(C)nc(SC)nc1Nc1ccccc1	.	.	0.81	.	5	.	.	.	.
O=C1CC(N2CCCCC2)C(=O)N1Cc1ccccc1 (stereo not drawn)	4	.	.	.	.	.	.	.	.
COc1ccc2c(C)cc(=O)oc2c1I	6	.	.	.	.	.	.	.	.
O=C(CSc1n[nH]c(-c2ccncc2)n1)c1ccccc1	1	0.9	0.53	0.9	0	0.61	.	.	.
O=C(c1cccnc1)N(Cc1ccccc1)c1ccccc1	12	1.5	0.47	0.9	5	6.8*	15108*	1816	3296*
CCCc1nc(NCc2ccncc2)c2nnn(Cc3ccccc3F)c2n1	-1	.	-4.2*	0.9	-4	6.9*	7368*	1464	3136
CC(=O)Nc1c(Br)cc(C23CC4CC(CC(C4)C2)C3)cc1Br	-14	.	.	.	.	.	.	.	.
N#Cc1nc(-c2cccs2)oc1NCc1ccc(Cl)cc1	6	0.9	0.032	0.8	2	8.3*	9676*	1684	3416*
CCS(=O)(=O)n1nc(-c2ccco2)nc1SC	4	1.1	-0.036	0.9	7	.	.	.	.
CC1CCc2sc3ncnc(N4CCOCC4)c3c2C1 (stereo not drawn)	4	1.5	-0.89	1	8	19*	14216*	1432	4860*
COC(=O)c1c(-c2cccs2)csc1NC(=O)CN1CCOCC1	-4	1.5	1.4	0.9	4	28*	18224*	1740	10288*
Nc1nc(N)nc(-c2ccccc2O)n1	.	1	0.26	.	.	.	.	.	.
CCOC(=O)c1c(C)c(C(=O)Nc2ccccc2)c(C)n1CC	6	0.9	.	0.9	-6	1.1	.	.	.
COc1ccc(C(C#N)C2(C)OCCO2)cc1OC (stereo not drawn)	6	1.1	-0.0048	0.9	8	10*	10756*	.	2684*
COc1ccc(CNC(N)=O)cc1OC	.	0.8	0.1	.	4	.	.	.	.
COc1ccc(Cl)cc1C(=O)CSc1nnnn1C1CCCCC1	.	1.3	-0.23	.	8	.	.	.	.
CCc1c(C)nc(Nc2nc(C)c3cc(OC)ccc3n2)[nH]c1=O	2	1.3	0.29	1.2	-3	-1.6	.	.	.
CCc1nc(NCC2CCCN2CC)c2nnn(Cc3ccccc3F)c2n1 (stereo not drawn)	-1	1.5	0.96	0.9	3	1.9	.	.	.
Cn1c(=O)[nH]c(=O)c2c1nc(NC1CCCCC1)n2Cc1ccccc1	5	1	0.72	0.9	2	6.8*	8436*	1500	3656*
O=C(CCCc1nc2ccccc2s1)N1CCN(S(=O)(=O)c2cccs2)CC1	-3	1.1	-0.074	1.1	-1	4.2*	8136*	1520	2184
C=CCOc1c(I)cc(C=C2C(=O)NC(=S)NC2=O)cc1OCC	9	.	.	.	.	.	.	.	.
CCOC(=O)N1CCN(C(=O)c2sc3nc(-c4ccc(F)cc4)cn3c2C)CC1	4	1.5	.	1	5	.	.	.	.
Cc1ccc(Cn2c(-n3nc(C)cc3C)nc3c2c(=O)[nH]c(=O)n3C)cc1	-2	1.2	0.72	0.8	9	3.5*	9484*	1480	2868
